From the supplement of paper PMC7726561
Whole data set: some 1,100 sequences, median “thermal melting temperature (Tm) of peptide-HLA complex” near 58, cut for the lowest 2% near 42. The entries come from a sample that favours the lowest values as a whole.

Biological target: HLA-A*02:01
Assay: thermal melting temperature (Tm) of peptide-HLA complex; higher = more thermostable pHLA complex
Conditions: C1R-A*02:01
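Further: lysates heated 10 min at 37–73 °C, complexes pulled down with pan-HLA I antibody, peptide signal by DIA-MS relative to 37 °C, Tm where half the complex is unfolded.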

Row | Sequence | thermal melting temperature [°C]
1 | LLYDGKLSSA | 59.4
2 | TVADKIHSV | 55.7
3 | FTQDSNYLL | 49.1
4 | YLTAFTKNL | 60.8
5 | RLDEAFDFV | 57
6 | ILDQKVALL | 41.7
7 | AALEEADKMFL | 53.3
8 | SLLGGVLRV | 55.7
9 | AQFEHTILL | 58.1
10 | FLDITNPKA | 58.3
11 | TLLDPNEKYLL | 61.3
12 | TLDEYTTRV | 52.2
13 | FLMENGSITSI | 58.2
14 | RLGGIPVGV | 55.9
15 | KLMDPGSLPPL | 57.3
16 | FMFDEKLVTV | 58.5
17 | GLLQINDKIAL | 41.7
18 | SLHEFLVNL | 61.5
19 | KLMNVDPDSV | 53.8

Row | Sequence | thermal melting temperature [°C]
20 | SLDPHAQVAV | 48.9
21 | HIADVSHFI | 55.3
22 | KVLGIVVGV | 61
23 | ALLKDSIVQL | 40.9
24 | TLLTDPPTA | 59.5
25 | QLLPSIPQL | 53.7
26 | NIIELVHQV | 57.1
27 | ILDQKINEV | 60
28 | ALANGVSRI | 55.8
29 | VLLGEVNIRL | 55.2
30 | SVAEGRALMSV | 56.8
31 | GVIDGHIYAV | 61.7
32 | TLSQAIVKV | 54.1
33 | VVWGTVIRV | 58.5
34 | SLLNPPETLNL | 54.9
35 | YLDIKGLLDV | 56
36 | FLDPNNIPKA | 61.3
37 | QMISRIEYV | 59.7
38 | AMNDILAQV | 62.2

Row | Sequence | thermal melting temperature [°C]
39 | ILSGVIRSV | 56.6
40 | RVISELQEA | 40.7
41 | KLYQEVEIASV | 61
42 | VLLKARLVPA | 59.7
43 | MLDDRAYLV | 61.5
44 | RVIGTLEEV | 57.6
45 | ALLKIEGVYA | 59.4
46 | VLAPHLTRA | 53
47 | ILLDNDHYA | 50.4
48 | FQVDEIYTV | 56
49 | NLIPILKTV | 56
50 | IIMLEALERV | 46.6
51 | QLYNQIIKL | 56.1
52 | RLQEEINEV | 55.3
53 | KLLWTTSRV | 60.1
54 | SLDTQPKKV | 40.4
55 | SLLQTLYKV | 63.6
56 | FLDDVVHSL | 58.8
